Measurements from PubChem BioAssay (NCI).
About 83,000 compounds went through this panel and 20% of them were active in at least one assay; those are over-represented in the sample as a whole.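 For each line, cells grew in 96-well plates with the test compound present at a single concentration for 48 hours.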 Calls of active or inactive are those of the source. Rule for the calls: active = growth percent below 10; inactive = the rest.

Columns and labels:
Test in all cases: NCI-60 one-dose screen, 48 h (100 = growth as untreated, 0 = no growth, -100 = all killed)
Details in all cases: 10 µM unless noted
[1] = tested on: HCT-15 colon
[2] = tested on: HT29 colon
[3] = tested on: SNB-75 CNS
[4] = tested on: SNB-19 CNS
[5] = tested on: U251 CNS
[6] = tested on: PC-3 prostate
[7] = tested on: SK-MEL-5 melanoma
[8] = tested on: UACC-62 melanoma
[9] = tested on: LOX IMVI melanoma

Measured: growth

FC(F)(F)c1ccc(/C=N/Nc2nnc3n2N=C(c2ccc(Cl)cc2)CS3)cc1
active: [3] -24.9%
inactive: [1] 79.9% | [2] 70.1% | [4] 20.3% | [5] 60.4% | [6] 53.1% | [7] 76.4% | [8] 55.1% | [9] 82.8%

COc1cccc2nc(Nc3cccc(NC(=O)c4cc(N5CCOCC5)cc(C(F)(F)F)c4)c3)ccc12
inactive: [1] 48.2% | [2] 43.4% | [3] 50.1% | [4] 74.6% | [5] 50.6% | [6] 36.8% | [7] 42.7% | [8] 71.4% | [9] 56%

Cc1c(-c2ccc(-c3ccccc3F)cc2)nc2ccc(F)cc2c1C(=O)O
active: [9] 9.11%
inactive: [1] 29% | [2] 28.3% | [3] 60.9% | [4] 41% | [5] 31.9% | [6] 33.2% | [7] 40.4% | [8] 39.5%

COc1cc2nccc(Oc3ccc(NC(=O)C4(C(=O)Nc5c(F)cc(F)cc5F)CC4)cc3)c2cc1Oc1ccc(N)cn1
inactive: [1] 45.5% | [2] 34.8% | [3] 21.7% | [4] 78.7% | [5] 67.3% | [6] 51.5% | [7] 29% | [8] 24.4% | [9] 49.4%

COc1cc2nccc(Oc3ccc(NC(=O)C4(C(=O)Nc5ccc(F)cc5)CC4)cc3)c2cc1Oc1ccc(N)cn1
inactive: [1] 27.9% | [4] 54.5% | [5] 33.6% | [6] 24.5% | [7] 39.2% | [9] 10.7%
active: [2] 9.65% | [3] -12.5% | [8] 5.29%

COc1ccc(NC(=O)/C=C/c2ccc(Cl)c(Cl)c2)cn1
inactive: [1] 51.6% | [2] 93.5% | [3] 102% | [4] 91.2% | [5] 87.4% | [6] 74.3% | [7] 71.4% | [8] 77.6% | [9] 93.6%

CCC(C)C1NC(=O)c2nc(oc2-c2ccccc2)-c2csc(n2)-c2csc(n2)-c2nc(oc2C)-c2coc(n2)CNC(=O)C(C(C)CC)NC1=O (stereo unspecified)
active: [1] -77.7% | [2] -81.6% | [3] -86.3% | [4] -61.3% | [5] -83.4% | [6] -85.6% | [7] -91.3% | [8] -70.5% | [9] -72.4%

CC[C@H](Nc1nc(N)nc(C2CC2)c1C#N)c1nc2cccc(NCc3ccc(C(=O)NO)cc3)c2c(=O)n1-c1ccccc1
active: [3] -2.59% | [4] 7.25% | [5] -4.25% | [7] -29.5% | [8] -19% | [9] -89.2%
inactive: [1] 19% | [2] 13.4% | [6] 10.1%

Fc1ccc2c(CN3CCO[C@H](COc4cccc(Cl)c4)C3)c[nH]c2c1
inactive: [1] 59.1% | [2] 47.4% | [3] 59% | [4] 56.8% | [5] 44.7% | [6] 36.7% | [7] 63.4% | [8] 60.2% | [9] 45.9%

COc1cc(C)c2c(=O)c3c(oc2c1)C(=O)c1c(O)c(OC)cc(O)c1C3=O
active: [1] 5.54% | [3] -13.2% | [6] -8.33% | [7] -43.8% | [9] 3.56%
inactive: [2] 68.1% | [4] 20.2% | [5] 10.8% | [8] 22.5%

COc1cc(CN2CCO[C@H](COc3cccc(F)c3)C2)ccc1Cl
inactive: [1] 26.3% | [2] 42.6% | [3] 45% | [4] 29.8% | [5] 27.5% | [6] 27.8% | [7] 37.7% | [8] 44.7% | [9] 50.7%

Oc1c(C(c2ccc(F)cc2)N2CCCCC2)ccc2cncnc12 (stereo unspecified)
active: [3] 7.45% | [5] 1.52% | [7] -19.7% | [8] -0.545% | [9] 7.17%
inactive: [1] 26% | [2] 13.5% | [4] 11.1% | [6] 10.6%

O=C1c2ccccc2C(=O)c2c1oc1ccc3ccccc3c21
inactive: [1] 65% | [2] 106% | [3] 93.3% | [4] 90% | [5] 81.1% | [6] 72.3% | [7] 17.3% | [8] 84.2% | [9] 41.9%

Cc1cc(C)cc(NC(=O)Cn2nncc2CN2C(=O)CSC2=O)c1
inactive: [1] 99.4% | [2] 108% | [3] 95.1% | [4] 100% | [5] 102% | [6] 100% | [7] 103% | [8] 94% | [9] 91.3%

CC[C@H](Nc1nc(C)nc(N)c1C#N)c1nc2cccc(NCc3ccc(C(=O)NO)cc3)c2c(=O)n1-c1ccccc1
active: [3] 7.85% | [5] 1.03% | [6] 8.89% | [7] -20.4% | [8] 4.19% | [9] -59.6%
inactive: [1] 21% | [2] 14.8% | [4] 17.6%

COc1ccc(NC(=O)/C=C/c2ccc(NC(=O)N3CCCC3)cc2)cn1
inactive: [1] 94.1% | [2] 106% | [3] 102% | [4] 102% | [5] 98.6% | [6] 96.5% | [7] 99.8% | [8] 101% | [9] 98.4%

FC1(F)CCN(Cc2c[nH]c3cc(Cl)ccc23)C[C@H]1CCc1ccccc1
inactive: [1] 51% | [2] 26.6% | [3] 40.8% | [4] 68% | [5] 44.5% | [6] 53.3% | [7] 62.7% | [8] 59.9% | [9] 46.9%

Clc1cn2cc(-c3ccc(Cl)c(Cl)c3Cl)nc2s1
inactive: [1] 93.9% | [2] 112% | [3] 91.4% | [4] 99.8% | [5] 102% | [6] 99.9% | [7] 100% | [8] 96.3% | [9] 99.3%

COc1ccc2[nH]c(C(=O)OCc3ccc4cccc(O)c4n3)cc2c1
active: [1] -43.8% | [2] -73.1% | [3] -29.1% | [6] -55.7% | [7] -56.9% | [8] -81% | [9] -89.1%
inactive: [4] 50.8% | [5] 22.1%

Cc1ccc(NC(=O)Cn2nncc2CN2C(=O)CSC2=O)cc1C
inactive: [1] 94.5% | [2] 105% | [3] 93.3% | [4] 97.9% | [5] 103% | [6] 99.3% | [7] 98.7% | [8] 102% | [9] 93.6%

CC(=O)c1ccc(Nc2nc(Cl)nc(Oc3c(Cl)cccc3Cl)n2)cc1
inactive: [1] 89.7% | [2] 73.6% | [3] 75% | [4] 81.9% | [5] 76.9% | [6] 72.5% | [7] 79.1% | [8] 80.6% | [9] 87.9%

Nc1ccc(N(O)/C=C2\C=CC=CC2=O)cc1N
inactive: [1] 87% | [2] 172% | [3] 104% | [4] 102% | [5] 94.1% | [6] 69.6% | [7] 76.3% | [8] 66.1% | [9] 48.8%

CN1CCN(Cc2ccc(NC(=O)c3cncc(C#Cc4cnc5cccnn45)c3)cc2C(F)(F)F)CC1
active: [1] 5.63% | [2] 1.67% | [3] -68.8% | [4] 9.4% | [5] 5.83% | [6] 5.62% | [7] 1.22% | [9] -16.2%
inactive: [8] 10%

C=C(C)[C@@H]1CC[C@]2(C)[C@H](CC=C3[C@@H]4C[C@](C)(C(=O)N5CCN(C)CC5)CC[C@]4(C)CC[C@]32C)[C@@]1(C)CCC#N
inactive: [1] 38.2% | [2] 33.2% | [3] 79.1% | [4] 89.4% | [5] 50% | [6] 30.6% | [7] 18.9% | [8] 53.5% | [9] 47.6%

F
inactive: [1] 57.4% [6.87 mM] | [3] 11.4% [6.87 mM] | [4] 41.2% [6.87 mM] | [5] 17% [6.87 mM] | [6] 33% [6.87 mM]
active: [2] 1.64% [6.87 mM] | [7] -66.1% [6.87 mM] | [8] -74.4% [6.87 mM] | [9] 1.06% [6.87 mM]

COC(=O)/C=C/c1cc(OC(C)=O)c2c(c1)[C@@H](C(=O)OC)[C@H](c1ccc(OC(C)=O)c(OC(C)=O)c1)O2
inactive: [2] 11.8% | [4] 34.6% | [5] 18.1% | [6] 14.3% | [8] 33.6%
active: [1] 8.71% | [3] -3.49% | [7] -42.4% | [9] 7.76%

CCN(CC)CCCC(C)Nc1cnc(C(=O)Nc2ccc(Cl)c3cccnc23)cn1 (stereo unspecified)
inactive: [3] 41.7% | [4] 49.6% | [6] 39.4%
active: [1] 3.73% | [2] -49.4% | [5] -35.3% | [7] -3.7% | [8] -52.4% | [9] -83.9%

COc1cccc(CC(C)=C(c2ccc(OCCCN(C)C)cc2)c2ccc(OCCCN(C)C)cc2)c1
active: [1] -78.4% | [2] -81.5% | [3] -94.9% | [4] -72.1% | [5] -94.8% | [6] -89.4% | [7] -95.3% | [8] -84.7% | [9] -79.6%

O=C1Cc2c([nH]c3ccc([N+](=O)[O-])cc23)-c2ccccc2N1
inactive: [4] 20.8% | [8] 11.4%
active: [1] 5.02% | [2] 4.95% | [3] -7.52% | [5] 8.97% | [6] 9.61% | [7] -47.2% | [9] 9.02%
